# Compounds with a hit are over-represented: about 9.2% of the library has one in this group of screens.
# ELG1 repair inh = inhibitors of ELG1-dependent DNA repair in HEK293T cells; Potency, µM (titrated, usually from 46.1 µM), for inactives: top-dose activity change, negative = inhibition, most hits filed as inhibitors; 330,000 compounds, 2.3% hits; HEK293T ELG1-luciferase reporter, luminescence, 16 h; DNA damage induced by 5-fluorouridine; note: % is set by controls: 0 for no effect and ±100 for the full control effect; nearly all actives have a fitted effect of over 55% in size
#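 Overnight (16 hr) co-exposure of 2,000 cells/well to 5-fluorouridine and compound at 37 °C preceded detection. Luciferase was quantified via ONE-Glo luminescence; loss of signal denotes inhibition.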
# Rab9 promoter act = activators of Rab9 promoter | 320,000 compounds, 2.8% hits | Potency, µM (top dose mostly 9.22 µM), inactives show at the highest dose activation, negative = inhibition, actives largely listed as activators | AID 485297 | Huh7 Rab9 promoter-luciferase reporter, luminescence, 24 h; note: % of control where 0% means no effect; nearly all actives have a fitted effect of over 60% in size
#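 Huh7 reporter line, Rab9 promoter upstream of luciferase. Compound exposure 24 h at 37 °C in reduced-serum medium with 10% FBS. Read-out: luminescence.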
# ELG1 genotox = genotoxicity induction in ELG1-luciferase HEK293T cells; 330,000 compounds, 1.3% hits; AID 504466; HEK293T ELG1-luciferase reporter, luminescence, 16 h; Potency, µM (series often up to 46 µM), without a hit: top-dose activity change, positive = activation, usual class: activators; note: % of control where 0% means no effect; nearly all actives have a fitted effect of over 60% in size
#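 Step 1: seed 2,000 HEK293T ELG1-luciferase cells per well. Step 2: add compound or DMSO, incubate 16 hr at 37 °C. Step 3: ONE-Glo, 30 min at room temperature, read luminescence.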
# SMN2 splice up = SMN2 splice variant enhancement; HEK293 SMN2-luciferase splicing reporter, luminescence, 30-36 h; Potency, µM (doses to about 46.1 µM), without a hit: top-dose activity change, positive = activation, usual class: activators; 210,000 compounds, 2.8% hits; AID 1458; note: % of control where 0% means no effect; nearly all actives have a fitted effect of over 55% in size
#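 HEK293 cells carry an SMN2 minigene-luciferase reporter in which exon 7 inclusion puts luciferase in frame. Cells were seeded at 2000 cells/well, attached for 10-12 hours, then exposed to compounds for 30-36 hours at 37C before ONE-Glo luminescence.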
# NPC1 prom act = activates the NPC1 promoter; Huh7 NPC1 promoter luciferase reporter, 24 h; Potency, µM (highest dose often 9.22 µM), for inactives: at the highest dose activation, most hits filed as activators; 320,000 compounds, 2.4% hits; AID 485313; note: % of control where 0% means no effect; nearly all actives have a fitted effect of over 60% in size
#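 Luminescence from an NPC1 promoter-driven luciferase reporter in stably transfected Huh7 cells was measured after 24 h compound treatment at 37 °C, followed by 10 min ambient incubation with luciferase detection reagent.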
# FLuc modulator = counter-screen for miR-21 project: firefly luciferase inhibitors or activators; purified FLuc, Km substrates, luminescence inhibition; Potency, µM (top dose mostly 57.5 µM), without a hit: at the top dose activity change, negative = inhibition, usual class: inhibitors; 360,000 compounds, 6.9% hits; AID 588342;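 note: plate controls were vehicle for no effect and reference inhibitor for full effect; nearly all actives have a fitted effect of over 55% in size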
# Target sequence (P08659 whole entry, looked up): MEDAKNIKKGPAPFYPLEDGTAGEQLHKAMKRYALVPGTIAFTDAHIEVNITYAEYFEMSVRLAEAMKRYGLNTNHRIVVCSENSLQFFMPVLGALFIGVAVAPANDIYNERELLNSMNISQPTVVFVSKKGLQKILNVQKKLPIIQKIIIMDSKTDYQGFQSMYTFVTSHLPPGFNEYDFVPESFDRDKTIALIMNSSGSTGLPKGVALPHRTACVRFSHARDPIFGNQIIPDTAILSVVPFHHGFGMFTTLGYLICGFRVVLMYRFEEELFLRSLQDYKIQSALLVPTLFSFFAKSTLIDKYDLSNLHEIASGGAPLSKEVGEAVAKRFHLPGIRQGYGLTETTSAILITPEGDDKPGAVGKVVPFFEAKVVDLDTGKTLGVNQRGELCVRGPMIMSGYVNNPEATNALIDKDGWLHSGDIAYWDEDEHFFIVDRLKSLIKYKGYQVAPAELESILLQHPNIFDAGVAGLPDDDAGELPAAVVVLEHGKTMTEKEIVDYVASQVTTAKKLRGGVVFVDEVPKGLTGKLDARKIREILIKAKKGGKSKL
#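 Purified P. pyralis luciferase, 10 nM final, with Km-level 10 uM D-luciferin and 10 uM ATP in 50 mM Tris acetate pH 7.5, 10 mM Mg acetate, 0.01% Tween-20, 0.05% BSA; 6-point qHTS titration about 60 µM downward; luminescence read.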
# An asterisk follows results filed as active; ? = inconclusive; . = not tested or not shown; [ ] = another dose, or the depositor's remark. Calls come from the whole dose curve; as a rule, active = well fitted curve in the direction sought with a large enough effect; inconclusive = small, poorly fitted or top-dose-only effect, or another doubt; inactive = no such curve, though single readings can be large; an effect the other way counts as inactive or inconclusive. Potency is the fitted concentration of half-maximal effect.
SMILES,ELG1 repair inh,Rab9 promoter act,ELG1 genotox,SMN2 splice up,NPC1 prom act,FLuc modulator
COc1cccc(/C=N/Nc2nc(-c3cccnc3)nc3ccccc23)c1,?,13%,4%,.,3%,1.5µM*
O/N=C/c1ccccc1OCc1ccc(Cl)cc1,?,?,15%,-6%,?,17µM*
CCC(=O)Nc1nc(C)c(-c2csc(Nc3cccc(O)c3)n2)s1,2.6µM*,2%,-9%,.,13%,11µM*
O=C(Nc1cc(C(F)(F)F)ccc1Cl)c1cc(-c2ccc3c(c2)OCCO3)on1,.,.,.,.,.,1.7µM*
COc1cc(/C=C/c2ccc3cccc(O)c3n2)cc(Cl)c1OC,?,0.71µM*,21µM*,.,0.63µM*,2.7µM*
O=C(Nc1ccc2oc(=O)ccc2c1)c1cc2ccccc2o1,?,1.6µM*,?,3.5µM*,2.5µM*,7.6µM*
O=C1O/C(=C\c2ccccc2)c2ccccc21,12%,-3%,1%,-5%,-3%,12µM*
O=S(=O)(c1ccc(F)cc1)N1CCN(c2ccc(-c3ccccc3)nn2)CC1,8%,0%,0%,16%,-2%,0%
COc1ccc(C)cc1NC(=S)NNC(=O)c1c(Br)cnn1C,?,1%,-5%,-9%,5%,27µM*
Cc1cccc(NC(=O)c2c(NC(=O)C(F)(F)F)sc3c2CCCCC3)c1,.,.,.,-64%,.,13µM*
COc1cccc(N2CCN(C(=O)Cn3cnc4onc(-c5ccc(F)cc5)c4c3=O)CC2)c1,.,.,.,.,.,-11%
COc1ccc(S(=O)(=O)N2CCOCC2)cc1NC(=O)CSc1nnc2c(n1)[nH]c1ccccc12,23µM*,-3%,-7%,.,3%,?
CC(O)CNc1nc2sc3c(c2c(=O)n1CCc1ccccc1)CCCCC3 (stereo not drawn),-29%,0%,3%,4%,-1%,?
O=C(NCc1ccccc1)c1cc2ccc(O)cc2oc1=O,?,3.2µM*,?,.,?,12µM*
Clc1ccc2c(N3CCC(CCC4CCN(c5ncnc6cc(Cl)ccc56)CC4)CC3)ncnc2c1,.,.,.,-16%[9.22 µM],.,.
Cc1cc(C=C(C#N)C#N)c(C)n1-c1ccccc1,?,?,6%,-9%,?,4.8µM*
CCCNC1=C(N(C(C)=O)c2cccc(F)c2)C(=O)c2ccccc2C1=O,4.6µM*,-38%,-13%,-110%,-33%,0%
O=C(Nc1cccc2cccnc12)c1cccnc1,20%,-6%,5%,19%,0%,-4%
Cc1ccc(-c2nc3ccc(NS(=O)(=O)c4ccccc4)cc3[nH]2)o1,?,?,?,?,4µM*,12µM*
O=C(Nc1ccc(NC(=O)C2CC2)nc1)c1ccco1,?,?,?,17%,?,?
CCc1ccc(Nc2nnc(SCC(=O)N(C)CC(=O)Nc3ccccc3CC)s2)cc1,18µM*,0%,-2%,-18%,3%,6.7µM*
Cc1cc2ccccn2c1C(=O)Nc1cccc(Cl)c1,?,28%,12%,27%,-18%,13µM*
COc1ccc(/C(N)=N/OC(=O)CSc2ccccc2)cc1OC,?,17%,18µM*,12%,27%,24µM*
Cc1ccc(Nc2nc(-c3ccccc3)nc3ccccc23)cc1,.,.,.,.,.,0%
Cc1ccc2c(c1)c1c(c(=O)n(-c3ccccc3)c(=O)n1CC(=O)NCCC1=CCCCC1)n2C,.,.,.,.,.,1%
SMILES,ELG1 repair inh,Rab9 promoter act,ELG1 genotox,SMN2 splice up,NPC1 prom act,FLuc modulator
COc1cc(Br)cc(/C=C/c2ccc3cccc(O)c3n2)c1OC,-15%,2%[1.84 µM],-4%,.,-1%,?
Cc1ccc(OCC(=O)Nc2ccc3c(c2)OC(F)(F)O3)c([N+](=O)[O-])n1,3%,-1%,1%,-11%,-5%,7%
Cc1ccc(C)c(Cc2c(C)nc(C)[nH]c2=O)c1,-5%,-7%,0%,1%,-3%,4%
Cc1ccc(-c2cc(C(=O)N/N=C/c3ccco3)n[nH]2)s1,11%,1%,0%,-3%,-1%,?
Cn1c(/C=N/NC(=O)c2ccccc2)nc2ccccc21,4%,12%,3%,-17%,12%,-14%
c1cnc(SCCOc2cccc3ccccc23)nc1,?,2.2µM*,12µM*,22%,?,7.6µM*
COC(=O)c1c(C)sc(-c2c(-c3cccc(Cl)c3)[nH]c3c2c(=O)[nH]c(=O)n3C)c1O,.,.,.,.,.,-6%
CCOc1ccc(NC(=O)CCC(=O)NNC(=O)c2cccc([N+](=O)[O-])c2)cc1,16%,.,1%,.,.,.
COc1ccc(N(CCCN2C(=O)c3cccc4cccc(c34)C2=O)C(=O)c2cccc(OC)c2)cc1,18µM*,-9%,-4%,-21%,-1%,-2%
O=C(/C=C/C=C/c1ccc2c(c1)OCO2)N1CCCCC1,?,2.5µM*,12µM*,14µM*,2.5µM*,8.5µM*
CCC(C)c1ccc(-c2cc(C(=O)OCC(=O)Nc3cc(C)on3)c3ccccc3n2)cc1 (stereo not drawn),?,1.6µM*,1.8µM*,22µM*,?,2.7µM*
CCOC(=O)Cc1csc(NC(=O)c2ccoc2C)n1,?,28%,15µM*,26%,18%,?
O=C(COc1cccc2cccnc12)Nc1cccc(S(=O)(=O)N2CCCC2)c1,?,-7%,-2%,.,-1%,-14%
Cc1nc2ccccc2c(=O)n1/N=C/c1ccccc1,?,4%,2%,4%,3%,?
COc1cccc(OCCCOc2ccc([N+](=O)[O-])cc2Cl)c1,2%,-1%,-2%,-19%,-2%,?
Cc1ccccc1OCC(=O)Nc1cccc(C(=O)O)c1,?,?,-15%,1.6µM*,?,0.095µM*
CCCCNS(=O)(=O)c1ccc2nc(SCC(=O)c3ccccc3OC)[nH]c2c1,21µM*,-5%,-11%,-25%,-3%,1%
COc1ccc(S(=O)(=O)Nc2cc(-c3cn4cccc(C)c4n3)ccc2C)cc1C,.,.,.,18%,.,?
COc1ccc(/C=N/Nc2nc(N3CCCC3)nc(N3CCCC3)n2)c(OC)c1OC,?,3%,-3%,-3%,-2%,-4%
CCOC(=O)c1c(C)[nH]c(C(=O)Nc2ccc3c(c2)OCO3)c1C,?,4µM*,?,.,3.5µM*,4.8µM*
Cc1ccc(C(=O)Oc2oc(-c3ccco3)nc2C=Nc2ccccc2)cc1,?,?,14%,23%,29%,15µM*
COC(=O)NC(c1ccc2c(c1)OCO2)C(C(=O)OC)C(=O)OC (stereo not drawn),.,.,.,9%,.,.
